Records with an inconclusive call do not appear. Active and inactive are the calls of the source. The calls were made as follows, unless noted: active = hit-call score of the fitted dose curve at least 0.9, where 1 is the maximum; inconclusive = response in the unintended direction; inactive = score below 0.9.

Test [1] addresses human Beta-secretase (BACE), BACE1 (gene 23621) (UniProt P56817). The experiment in a line: NVS_ENZ_hBACE: NovaScreen (NVS) Enzymatic Assay for human Beta-secretase (BACE) (AID 2283140).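 Also: hits are inhibitors that reduce fluorescent substrate signal versus DMSO.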 The method in brief: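 Cell-free assay of recombinant Sf9-expressed human BACE with fluorescent substrate, read by fluorescence intensity after 1 h. Primary screen in duplicate at 25 uM; actives then run in concentration series; loss of signal relative to DMSO.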

In test [2] the target is chimpanzee Androgen Receptor (AR), AR (gene 747460) (UniProt O97775). The experiment in a line: NVS_NR_cAR: NovaScreen (NVS) Nuclear Receptor Binding Assay for chimpanzee Androgen Receptor (AR) (AID 2283346).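 Also: radioligand displacement from AR measured by scintillation counting in a cell-free assay; a loss of bound radioligand signal versus DMSO counts as binding.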 The method in brief:
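Radioligand binding to chimpanzee AR expressed in Sf9/Sf21 cells, cell-free, measured 72 h after dosing by lysate-based scintillation counting. Loss of signal vs DMSO; initial duplicate screen at 25 uM, actives retested in concentration series.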

For test [3], the target named is sheep Cyclooxygenase-2 (Cox2), PTGS2 (gene 443460) (UniProt P79208). In words: NVS_ENZ_oCOX2: NovaScreen (NVS) Enzymatic Assay for sheep Cyclooxygenase-2 (Cox2) (AID 2283231). The method in brief: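 Colorimetric absorbance read-out of COX activity, taken 0.66 hour post-dosing, using native protein from sheep placenta. Single-concentration duplicate screen (25 uM), then singleton concentration-response up to 50 uM for actives.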
Chain of sheep Cyclooxygenase-2 (Cox2), PTGS2 (gene 443460) (P79208 whole entry, looked up): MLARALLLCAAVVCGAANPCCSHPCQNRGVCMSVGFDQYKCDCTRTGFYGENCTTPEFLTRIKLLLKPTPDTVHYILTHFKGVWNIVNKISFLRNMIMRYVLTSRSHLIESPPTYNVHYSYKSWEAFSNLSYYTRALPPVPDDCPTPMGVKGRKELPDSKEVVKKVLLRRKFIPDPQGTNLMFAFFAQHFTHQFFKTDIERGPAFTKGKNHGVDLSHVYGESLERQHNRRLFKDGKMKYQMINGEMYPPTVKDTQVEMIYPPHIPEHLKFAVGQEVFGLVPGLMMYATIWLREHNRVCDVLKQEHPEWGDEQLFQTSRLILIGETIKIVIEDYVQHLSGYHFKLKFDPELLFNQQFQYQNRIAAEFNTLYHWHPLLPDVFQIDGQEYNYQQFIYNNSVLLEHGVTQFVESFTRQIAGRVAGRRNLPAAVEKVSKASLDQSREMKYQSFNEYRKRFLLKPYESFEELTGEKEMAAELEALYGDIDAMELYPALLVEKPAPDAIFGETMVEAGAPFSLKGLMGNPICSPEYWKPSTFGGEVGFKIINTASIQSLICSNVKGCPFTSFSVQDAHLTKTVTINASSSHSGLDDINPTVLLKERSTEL

Test [4] concerns the target Estrogen receptor (Homo sapiens) (UniProt P03372). The experiment in a line: OT_ER_ERaERa_1440: Odyssey Thera (OT) 24-hour HEK293T Protein-Complementation Assay for Estrogen Receptor-alpha/-alpha Homodimer (AID 2283349).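 Also: hits raise fluorescence above DMSO for agonists and antagonists alike.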 The method in brief: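 HEK293T cells stably expressing the human ER alpha ligand-binding domain (aa 310-547) as a homodimer PCA were dosed for 24 hours. Fluorescence intensity was read by laser scanning cytometry, and gain of signal was fitted relative to DMSO vehicle.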

Test [5] shares this target. In words: OT_ER_ERaERa_0480: Odyssey Thera (OT) 8-hour HEK293T Protein-Complementation Assay for Estrogen Receptor-alpha/-alpha Homodimer (AID 2283351).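 Also: rise in fluorescence from reassembled reporter fragments on ERα LBD homodimer in nucleus or whole cell.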 The gist of the method:
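The readout is complementation of fragments fused to the human ER alpha ligand-binding domain (aa 310-547), stably expressed in HEK293T cells. After 8 h of exposure, the increase in nuclear/cytoplasmic fluorescence was measured by laser scanning cytometry and fitted relative to DMSO.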

In test [6] the target is Estrogen receptor (Homo sapiens) + Estrogen receptor beta (Homo sapiens) (UniProt P03372+Q92731). In words: OT_ER_ERaERb_1440: Odyssey Thera (OT) 24-hour HEK293T Protein-Complementation Assay for Estrogen Receptor-alpha/-beta Homodimer (AID 2283356).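 Also: heteromer of ER alpha and ER beta binding domains; hits raise reporter fluorescence and both agonists and antagonists give an increase.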 The method in brief: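 Readout: mean fluorescence intensity in nucleus (agonists) or nucleus plus cytoplasm (antagonists), read by laser scanning cytometer after 24 h compound exposure of HEK293T cells carrying ERα/ERβ LBD fragment-complementation constructs; DMSO baseline.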
Chain of Estrogen receptor (Homo sapiens) + Estrogen receptor beta (Homo sapiens) (P03372 whole entry, looked up, the tested form may be a part): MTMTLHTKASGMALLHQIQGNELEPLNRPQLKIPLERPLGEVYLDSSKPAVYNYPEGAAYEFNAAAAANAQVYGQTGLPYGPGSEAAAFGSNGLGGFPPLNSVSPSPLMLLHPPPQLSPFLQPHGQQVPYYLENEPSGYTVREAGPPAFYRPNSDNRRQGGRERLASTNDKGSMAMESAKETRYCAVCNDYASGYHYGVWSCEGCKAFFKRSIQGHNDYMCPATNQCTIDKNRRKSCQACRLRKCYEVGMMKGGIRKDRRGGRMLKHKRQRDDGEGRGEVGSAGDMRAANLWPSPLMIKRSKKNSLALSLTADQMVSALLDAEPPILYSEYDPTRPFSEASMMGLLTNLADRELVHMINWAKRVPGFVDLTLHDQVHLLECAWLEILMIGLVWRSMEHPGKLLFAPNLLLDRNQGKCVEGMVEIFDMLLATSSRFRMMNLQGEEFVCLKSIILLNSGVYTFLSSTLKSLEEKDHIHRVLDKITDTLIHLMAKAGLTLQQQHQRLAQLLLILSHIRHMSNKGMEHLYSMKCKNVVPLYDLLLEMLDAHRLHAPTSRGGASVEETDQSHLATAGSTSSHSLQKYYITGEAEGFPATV
Chain of Estrogen receptor (Homo sapiens) + Estrogen receptor beta (Homo sapiens) (Q92731 whole entry, looked up, the tested form may be a part): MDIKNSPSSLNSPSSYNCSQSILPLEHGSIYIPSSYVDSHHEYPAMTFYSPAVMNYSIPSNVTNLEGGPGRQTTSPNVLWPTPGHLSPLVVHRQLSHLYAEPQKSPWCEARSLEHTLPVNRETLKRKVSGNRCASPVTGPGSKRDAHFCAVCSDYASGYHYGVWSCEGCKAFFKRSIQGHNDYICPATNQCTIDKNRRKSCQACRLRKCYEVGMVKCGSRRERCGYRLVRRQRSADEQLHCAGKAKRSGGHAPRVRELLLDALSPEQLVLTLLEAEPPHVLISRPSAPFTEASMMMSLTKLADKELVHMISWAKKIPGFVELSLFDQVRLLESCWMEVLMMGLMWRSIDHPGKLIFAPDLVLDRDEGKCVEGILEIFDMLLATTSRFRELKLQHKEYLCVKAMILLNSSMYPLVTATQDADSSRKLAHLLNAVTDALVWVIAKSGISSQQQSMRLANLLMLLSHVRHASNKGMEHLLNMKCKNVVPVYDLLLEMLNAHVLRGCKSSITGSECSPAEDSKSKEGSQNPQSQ

Test [7] deals with Estrogen receptor (Homo sapiens) (UniProt P03372). In words: OT_ERa_GFPERaERE_0480: Odyssey Thera (OT) 8-hour HeLa Transcription Induction Assay for Estrogen Receptor (AID 2283381; active = hit-call score of the fitted dose curve at least 0.9, where 1 is the maximum; inactive = score below 0.9). The gist of the method: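 HeLa cells expressing GFP reporter under estrogen response element, imaged 8 h after dosing. GFP induction quantified by high-content fluorescence microscopy image analysis; gain of signal fitted versus DMSO.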
Chain of Estrogen receptor (Homo sapiens) (P03372 whole entry, looked up, the tested form may be a part): as the sequence (P03372 whole entry, looked up, the tested form may be a part) above

Test [8] shares this target. In words: OT_ERa_GFPERaERE_0120: Odyssey Thera (OT) 2-hour HeLa Transcription Induction Assay for Estrogen Receptor (AID 2283382). The method in brief:
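HeLa cells were dosed for 2 h, then GFP reporter induction was quantified by fluorescence microscopy with high-content image analysis. Gain of signal fitted against DMSO baseline.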

The nature of test [9]: CCTE_Mundy_HCI_Cortical_Synap_Neur_Matur_NeuriteSpotCountPerNeuriteLength: CCTE's Synaptogenesis and Neurite Maturation Assay in rat cortical cells for Neurite Spot Count per Neurite Length, Mundy Lab (AID 2284210; active = hit-call score of the fitted dose curve at least 0.9, where 1 is the maximum; inactive = score below 0.9). The method in brief:
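Rat primary cortical cultures, AraC added at DIV 5 to suppress glia; chemical exposure from DIV 7 to DIV 12. Fixed cells stained for MAP2 and synaptophysin plus Hoechst; synaptophysin puncta per neurite length quantified by high-content imaging, relative to DMSO.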

Test [10] is described as follows: CCTE_Mundy_HCI_Cortical_NOG_NeuriteLength: CCTE's Neurite Outgrowth Assay in rat cortical cells for Neurite Length, Mundy Lab (AID 2284213; active = hit-call score of the fitted dose curve at least 0.9, where 1 is the maximum; inactive = score below 0.9;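 as to AC50: neurites imaged about 48 to 50 h after chemical exposure began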). The gist of the method:
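Neurite length was read by high-content imaging of βIII-tubulin-labelled neurites in rat primary cortical cultures. Activity was fitted relative to DMSO.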

A short description of test [11]: CCTE_Mundy_HCI_Cortical_Synap_Neur_Matur_NeuriteLength: CCTE's Synaptogenesis and Neurite Maturation Assay in rat cortical cells for Neurite Length, Mundy Lab (AID 2284214; active = hit-call score of the fitted dose curve at least 0.9, where 1 is the maximum; inactive = score below 0.9). The gist of the method: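 Rat primary cortical cultures, AraC added DIV 5, dosed DIV 7 through DIV 12 […]. Fixed, MAP2/synaptophysin immunostained with Hoechst; neurite length by high-content imaging, fitted in positive direction versus DMSO.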

The nature of test [12]: CCTE_Mundy_HCI_Cortical_Synap_Neur_Matur_SynapseCount: CCTE's Synaptogenesis and Neurite Maturation Assay in rat cortical cells for Synapse Count, Mundy Lab (AID 2284218; active = hit-call score of the fitted dose curve at least 0.9, where 1 is the maximum; inactive = score below 0.9). The gist of the method: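 Rat primary cortical cultures, AraC at DIV 5, chemical dosing DIV 7 to DIV 12 (288.33 h). Fixed cells stained for MAP2, synaptophysin and Hoechst; synapses per neuron counted by high-content imaging, loss of signal versus DMSO.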

Test [13] is described as follows: CCTE_Mundy_HCI_Cortical_Synap_Neur_Matur_CellBodySpotCount: CCTE's Synaptogenesis and Neurite Maturation Assay in rat cortical cells for Cell Body Spot Count, Mundy Lab (AID 2284223; active = hit-call score of the fitted dose curve at least 0.9, where 1 is the maximum; inactive = score below 0.9). The gist of the method:
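Read-out: cell body-associated synaptophysin puncta per neuron, imaged after MAP2, synaptophysin and Hoechst staining. Rat cortical cells, AraC DIV 5, chemical dosing DIV 7, fixation DIV 12. Activity fitted in positive direction relative to DMSO baseline.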

Test [14] is described as follows: TAMU_PeakParms_SingleDonor1434_QT: Texas A&M University (TAMU) 1.5-hr Human Induced Pluripotent Stem Cell (iPSC)-derived Cardiomyocytes Calcium (Ca+2) Flux Assay for Cardiotoxicity: QT (decay-rise ratio) (AID 2284235). The method in brief:
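iPSC-derived cardiomyocytes (single donor 1434) dosed at 0.2, 1, 10, 100 uM final in 0.5% DMSO, 90 min at 37C. Ca2+ flux fluorescence decay/rise ratio; EC05 (5% increase versus DMSO) as POD, excluding beat-arrest and severe-notch data.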

Test [15] can be described thus: IUF_NPC2-5_viability_120hr: Viability Assessment at 120 hours in the Leibniz Research Institute for Environmental Medicine (IUF) Neural Progenitor Cell Migration and Differentiation Assay (NPC2-5) (AID 2284312; active = hit-call score of the fitted dose curve at least 0.9, where 1 is the maximum; inactive = score below 0.9). The gist of the method: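 Human fetal neural progenitor spheres (0.3 mm) plated on poly-D-lysine/laminin in N2 differentiation medium, exposed 120 h with half-medium refresh at day 3. Viability by alamar blue resazurin fluorescence; 7 concentrations, DMSO max 0.1%.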

Test [16] is described as follows: IUF_NPC1_cytotoxicity_72hr: Cytotoxicity Assessment at 72 hours in the Leibniz Research Institute for Environmental Medicine (IUF) Neural Progenitor Cell Proliferation Assay (NPC1) (AID 2284332).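 Also: rising LDH signal means more cytotoxicity.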 The method in brief:
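Human fetal neural progenitor spheres (0.3 mm) in EGF/FGF proliferation medium, 37C, exposed 72 h without renewal. LDH release in supernatant read by resorufin fluorescence; gain of signal scored relative to dynamic range.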

In test [17] the test system is SERPINA7 (gene 6906). The experiment in a line: CCTE_GLTED_hTBG: CCTE's human Thyroxine-binding Globulin (TBG) Inhibition Assay, Great Lakes Toxicology and Ecology Division (GLTED) Lab (AID 2284343).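 Also: active chemicals lower fluorescence versus DMSO baseline by displacing probe.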 The gist of the method: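 Human TBG incubated 2 h with test chemical; displacement of ANSA probe read by fluorescence, 380 nm excitation/475 nm emission. Loss of signal relative to DMSO.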

In test [18] the target is D(1A) dopamine receptor (Homo sapiens) (UniProt P21728). The experiment in a line: NVS_GPCR_hDRD1: NovaScreen (NVS) G Protein-Coupled Receptor Assay for human Dopamine Receptor D1 (DRD1) (AID 2283269). The gist of the method:
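Cell-free radioligand binding to human DRD1 from HEK293 membranes, read 1 h after dosing by filter-based scintillation counting. Loss of signal versus DMSO baseline marks displacement. Primary screen at 25 uM single concentration in duplicate; actives followed up in concentration series.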

Test [19] deals with human Phosphatase and Tensin Homolog (PTEN), PTEN (gene 5728) (UniProt P60484). The experiment in a line: NVS_ENZ_hPTEN: NovaScreen (NVS) Enzymatic Assay for human Phosphatase and Tensin Homolog (PTEN) (AID 2283203). The gist of the method: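 Cell-free recombinant human PTEN with fluorescent substrate; product separated by electrophoretic mobility shift and read by fluorescence 1 h after dosing. Primary screen in duplicate at 25 uM, actives followed in concentration series versus DMSO.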
Chain of human Phosphatase and Tensin Homolog (PTEN), PTEN (gene 5728) (P60484 whole entry, looked up): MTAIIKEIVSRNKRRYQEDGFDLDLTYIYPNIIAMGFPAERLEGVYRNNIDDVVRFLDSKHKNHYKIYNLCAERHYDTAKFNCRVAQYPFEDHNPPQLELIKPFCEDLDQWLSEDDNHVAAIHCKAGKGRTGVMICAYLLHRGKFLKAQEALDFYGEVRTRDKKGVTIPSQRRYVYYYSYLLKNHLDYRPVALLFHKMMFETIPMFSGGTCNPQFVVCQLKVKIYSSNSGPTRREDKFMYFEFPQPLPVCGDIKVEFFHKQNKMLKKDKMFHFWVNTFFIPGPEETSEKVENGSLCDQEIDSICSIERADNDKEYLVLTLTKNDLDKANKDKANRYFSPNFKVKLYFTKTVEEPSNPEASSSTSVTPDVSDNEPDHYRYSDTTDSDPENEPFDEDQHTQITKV

Test [20] addresses human Peroxisome Proliferator-activated Receptor alpha (PPARa), PPARA (gene 5465) (UniProt Q07869). In words: NVS_NR_hPPARa: NovaScreen (NVS) Nuclear Receptor Binding Assay for human Peroxisome Proliferator-activated Receptor alpha (PPARa) (AID 2283359).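 Also: activity means loss of TR-FRET signal versus DMSO baseline.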 The gist of the method: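 Cell-free TR-FRET binding assay with extracted PPARα protein, read 1 h after dosing. Primary screen in duplicate at 25 uM, with actives retested in concentration series. Loss of signal versus DMSO.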

Chain of human Beta-secretase (BACE), BACE1 (gene 23621) (P56817 whole entry, looked up): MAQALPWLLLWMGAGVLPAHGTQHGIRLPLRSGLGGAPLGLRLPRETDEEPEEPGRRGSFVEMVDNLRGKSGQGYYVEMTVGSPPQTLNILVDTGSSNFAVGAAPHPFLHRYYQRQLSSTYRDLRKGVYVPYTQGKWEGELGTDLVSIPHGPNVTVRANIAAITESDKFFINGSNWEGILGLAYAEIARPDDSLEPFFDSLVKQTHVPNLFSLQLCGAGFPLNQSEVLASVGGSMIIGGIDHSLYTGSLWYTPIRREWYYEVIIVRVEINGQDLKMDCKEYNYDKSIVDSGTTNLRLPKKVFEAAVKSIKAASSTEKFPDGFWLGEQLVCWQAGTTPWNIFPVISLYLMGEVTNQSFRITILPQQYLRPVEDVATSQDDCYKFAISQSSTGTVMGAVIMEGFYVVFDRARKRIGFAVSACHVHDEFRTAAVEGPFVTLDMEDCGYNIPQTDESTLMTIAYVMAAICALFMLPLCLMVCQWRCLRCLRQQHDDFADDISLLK
Chain of human Peroxisome Proliferator-activated Receptor alpha (PPARa), PPARA (gene 5465) (Q07869 whole entry, looked up): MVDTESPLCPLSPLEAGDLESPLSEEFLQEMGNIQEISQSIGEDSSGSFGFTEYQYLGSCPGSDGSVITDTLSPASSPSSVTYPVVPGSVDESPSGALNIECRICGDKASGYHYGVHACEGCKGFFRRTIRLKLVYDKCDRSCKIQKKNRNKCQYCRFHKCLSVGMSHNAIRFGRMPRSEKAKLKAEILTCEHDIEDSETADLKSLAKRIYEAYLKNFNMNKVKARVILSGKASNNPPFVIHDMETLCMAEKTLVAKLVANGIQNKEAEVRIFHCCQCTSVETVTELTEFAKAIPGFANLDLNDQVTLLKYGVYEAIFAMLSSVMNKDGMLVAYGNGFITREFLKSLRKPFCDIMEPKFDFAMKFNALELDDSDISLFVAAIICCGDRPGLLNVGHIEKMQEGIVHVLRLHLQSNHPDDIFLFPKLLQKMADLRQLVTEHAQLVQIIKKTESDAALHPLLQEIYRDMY
Chain of chimpanzee Androgen Receptor (AR), AR (gene 747460) (O97775 whole entry, looked up): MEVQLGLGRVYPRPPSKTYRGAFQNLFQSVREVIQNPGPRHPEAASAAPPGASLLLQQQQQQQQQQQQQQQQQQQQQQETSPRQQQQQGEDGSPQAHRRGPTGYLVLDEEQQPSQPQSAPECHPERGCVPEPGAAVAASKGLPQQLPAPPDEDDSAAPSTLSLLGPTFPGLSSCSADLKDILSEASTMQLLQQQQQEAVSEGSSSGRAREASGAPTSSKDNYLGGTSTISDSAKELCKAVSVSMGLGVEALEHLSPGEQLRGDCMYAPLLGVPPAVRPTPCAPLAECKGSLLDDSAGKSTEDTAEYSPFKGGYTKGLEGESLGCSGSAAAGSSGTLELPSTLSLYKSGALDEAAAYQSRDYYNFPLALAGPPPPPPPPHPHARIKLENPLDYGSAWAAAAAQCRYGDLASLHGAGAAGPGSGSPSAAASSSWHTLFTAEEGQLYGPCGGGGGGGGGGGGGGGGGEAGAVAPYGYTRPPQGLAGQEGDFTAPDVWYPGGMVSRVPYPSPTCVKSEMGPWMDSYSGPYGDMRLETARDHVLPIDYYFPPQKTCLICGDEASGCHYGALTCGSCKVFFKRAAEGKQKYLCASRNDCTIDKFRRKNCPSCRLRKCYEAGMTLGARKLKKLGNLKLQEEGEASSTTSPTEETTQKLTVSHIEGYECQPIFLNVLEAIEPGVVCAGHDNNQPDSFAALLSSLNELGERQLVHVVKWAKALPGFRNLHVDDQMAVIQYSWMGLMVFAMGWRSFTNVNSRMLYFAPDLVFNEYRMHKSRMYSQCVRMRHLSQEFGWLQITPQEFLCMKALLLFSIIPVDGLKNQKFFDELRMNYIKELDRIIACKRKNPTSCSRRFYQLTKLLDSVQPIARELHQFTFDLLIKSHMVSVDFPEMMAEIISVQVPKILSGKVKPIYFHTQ
Chain of D(1A) dopamine receptor (Homo sapiens) (P21728 whole entry, looked up): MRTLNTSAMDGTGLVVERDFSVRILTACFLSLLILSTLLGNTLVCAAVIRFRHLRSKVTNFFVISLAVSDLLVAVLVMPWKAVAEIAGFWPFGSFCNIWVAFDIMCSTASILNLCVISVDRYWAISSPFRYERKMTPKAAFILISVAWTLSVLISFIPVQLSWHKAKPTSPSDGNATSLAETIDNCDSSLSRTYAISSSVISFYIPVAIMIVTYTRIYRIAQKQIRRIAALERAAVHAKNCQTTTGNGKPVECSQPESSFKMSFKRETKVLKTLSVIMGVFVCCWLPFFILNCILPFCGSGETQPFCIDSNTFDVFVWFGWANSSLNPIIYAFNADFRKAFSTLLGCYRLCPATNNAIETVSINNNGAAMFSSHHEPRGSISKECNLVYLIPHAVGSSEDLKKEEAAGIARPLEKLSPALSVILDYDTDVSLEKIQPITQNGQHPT

Take `CC(C)COP(=O)(OCC(C)C)OCC(C)C`: the compound was classed as inactive in test [1].
Broadly, the AC50 is the concentration at which the activity in the assay is half-maximal. For the compound `Nc1ccc(Cl)c(Cl)c1`, the AC50 in test [2] was 25 µM (active).
Regarding `O=CNC(N1CCN(C(NC=O)C(Cl)(Cl)Cl)CC1)C(Cl)(Cl)Cl` (stereo unspecified), the compound was classed as inactive in test [3], in [4], in test [5], in test [6], in test [7] and in test [8].
As for `O=c1c2ccccc2c(=O)c2c1cc(Cl)c1[nH]c3c([nH]c12)c(Cl)cc1c(=O)c2ccccc2c(=O)c13`, in test [1], the AC50 was 12.4 µM (active).
`Cc1ccc(OP(=O)(Oc2ccc(C)cc2)Oc2ccc(C)cc2)cc1` (tested in a mixture with another compound): the AC50 was 15 µM (active) in test [9], 21.4 µM (active) in test [10], 15 µM (active) in [12] and 1.03 µM (active) in test [17]. Also, the call in test [11], in test [13], in test [14], in test [15] and in test [16] was inactive.
Consider `CC1CCCC1.[C-]#[O+].[C-]#[O+].[C-]#[O+].[Mn]`, for which the AC50 in test [14] was 9.92 µM (active).
Consider `CNC(=O)Oc1cc(C)c(SC)c(C)c1`, for which the call in [18] was inactive.
As for `CC1(C)[C@H](C(=O)O[C@H](C#N)c2cccc(Oc3ccccc3)c2)[C@@H]1C=C(Br)Br`, the compound was called inactive in test [9], in [10], in test [13], in test [15] and in test [16]. Also, the AC50 in test [11] was 8.82 µM (active); in [12], 6.79 µM (active).
On to `O=[N+]([O-])c1ccc(Cl)cc1`, for which the outcome in test [3] was inactive.
With `c1ccc(P(c2ccccc2)c2ccccc2)cc1`, the result in test [4] was inactive. Moreover, the AC50 in test [5] is 60.6 µM (active); in test [6], 64.4 µM (active); in test [7] it was 84.1 µM (active); in [8] it was 17 µM (active); in test [17], 41.7 µM (active).
For `CC(C)C(=O)Cl`, the result in test [18] was inactive.
As for `Clc1ccc(-c2ccccc2)cc1`, the call in [19] was inactive.
Take `[CH3][Sn]([CH3])([Cl])[Cl]`: the outcome in test [20] was inactive.
Take `Cl/C=C\CCl`: in test [19], the outcome was inactive.
As for `O=C1Nc2ccc(Cl)cc2C(c2ccccc2)=NC1O` (stereo unspecified), the AC50 in [17] was 37.3 µM (active).
Regarding `CC(=O)c1cc2c(cc1C)C(C)(C)C(C)CC2(C)C` (stereo unspecified), the call in test [2] was inactive.
For `Cc1cc(C)c(C2=C(OC(=O)CC(C)(C)C)C3(CCCC3)OC2=O)c(C)c1`, the compound was classed as inactive in [4], in test [5], in test [6], in test [7] and in test [8].
`Nc1ccc(-c2ccc(N)c(N)c2)cc1N`: the AC50 in [1] was 10.2 µM (active).
Turning to `CC[N+](=O)[O-]`, the result in test [2] was inactive.
`CC(C)CCCCCCCOP(=O)(Oc1ccccc1)Oc1ccccc1`: the outcome in [14], in [15] and in test [16] was inactive.
For the compound `CNC(=N[N+](=O)[O-])NCC1CCOC1` (stereo unspecified), the result in [3], in test [9], in test [10], in [13], in test [15] and in test [16] was inactive. Further, the AC50 in test [11] is 0.0157 µM (active); in test [12], 0.00885 µM (active).
With `O=C1C=CC(=O)C=C1`, the AC50 in test [18] is 12.8 µM (active).
With `COc1cc(OC)nc(Oc2cccc(Oc3nc(OC)cc(OC)n3)c2C(=O)O)n1`, the compound was called inactive in test [20].
Consider `O=[N+]([O-])C=Cc1ccccc1`, for which, in test [18], the AC50 was 8.25 µM (active).
Take `CCCCCCCCCCCCCCCC[N+](C)(C)C`: the AC50 in test [20] is 19.9 µM (active).
With `ClC1=C(Cl)[C@]2(Cl)[C@@H]3[C@@H](Cl)[C@H](Cl)C[C@@H]3[C@@]1(Cl)C2(Cl)Cl`, the call in test [19] was inactive.
Turning to `Nc1ccccc1`, the compound was classed as inactive in [20].
In the case of `SCc1ccco1`, the AC50 in [19] is 25 µM (active).
For `CCOC(=O)COc1ccc(Cl)cc1Cl`, the AC50 in [17] was 24.6 µM (active).

(Values after PubChem BioAssay (EPA / NIEHS).)
